According to the supplement of paper PMC10849652:
The full data set covers some 8,800 targets. This sample favours those with a hit. About 0.5% of all pairs of compound and target were hits.

How the values were obtained:
Assay in all cases: log2 fold change, soluble protein after heating vs DMSO (PISA); higher = thermal stabilisation; K562 lysate, 10 uM; active = over 0.2 and 3.5 SD of the protein, either way, in both replicates (recomputed)
[1] = compound: Cc1cn(-c2cc(NC(=O)c3ccc(C)c(Nc4nccc(-c5cccnc5)n4)c3)cc(C(F)(F)F)c2)cn1 [nilotinib]
Outline: (§1)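 Dounce homogenisation of K562 pellets in PBS pH 7.4 with 1 mM MgCl2 produced a crude extract, used at 1 mg/mL protein. Exposure to 10 μM compound lasted 30 min, and aliquots were then heated for 3 min across 48°C-58°C, pooled and brought to 0.5% NP-40 at 4°C. The supernatant after 21,000xg for 90 min was quantified by TMTpro 16plex LC-MS/MS with channel sums equalised. Duplicate values are given as log-two fold change in thermal stability relative to solvent controls.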

[2] = compound: Cc1nc(Nc2n[nH]c3c2CN(C(=O)N[C@H](CN(C)C)c2ccccc2)C3(C)C)c2sccc2n1
Outline: as §1

[3] = compound: Cc1nc(Nc2ncc(C(=O)Nc3c(C)cccc3Cl)s2)cc(N2CCN(CCO)CC2)n1 [dasatinib]
Outline: as §1

[4] = compound: Cc1ncc(-c2ccnc(Nc3ccc(S(C)(=O)=O)cc3)n2)n1C(C)C
Outline: as §1

[5] = compound: Cn1cc(-c2ccc3c(c2)CCN3C(=O)Cc2cccc(C(F)(F)F)c2)c2c(N)ncnc21
Outline: as §1

[6] = compound: Cn1cc(CNCC2CCN(c3ncc(C(=O)NO)cn3)CC2)c2ccccc21 [quisinostat]
Outline: as §1

[7] = compound: Cn1cncc1[C@@](N)(c1ccc(Cl)cc1)c1ccc2c(c1)c(-c1cccc(Cl)c1)cc(=O)n2C [tipifarnib]
Outline: as §1

[8] = compound: NC(=O)Nc1cc(-c2cccc(F)c2)sc1C(=O)N[C@H]1CCCNC1
Outline: as §1

[9] = compound: NC(=O)c1cnc(N[C@@H]2CCCC[C@@H]2N)nc1Nc1cccc(-n2nccn2)c1
Outline: as §1

[10] = compound: NC1(c2ccc(-c3nc4ccn5c(=O)[nH]nc5c4cc3-c3ccccc3)cc2)CCC1
Outline: as §1

[11] = compound: NCC(=O)Nc1ccc(-n2nc(C(F)(F)F)cc2-c2ccc3c(ccc4ccccc43)c2)cc1
Outline: as §1

[12] = compound: O=C(CCCCCCC(=O)Nc1ccccc1)NO [vorinostat]
Outline: as §1

[13] = compound: O=C(O)c1ccc2c(c1)nc(Nc1cccc(Cl)c1)c1ccncc12 [silmitasertib]
Outline: as §1

[14] = compound: O=C1NC(=O)C(c2cnc3ccccn23)=C1c1cn2c3c(cc(F)cc13)CN(C(=O)N1CCCCC1)CC2
Outline: as §1

[15] = compound: c1cn2cc(-c3ccc4cn[nH]c4c3)nc(Nc3ccc(N4CCOCC4)cc3)c2n1 [entospletinib]
Outline: as §1

Measured: log2 fold change

CHMP4A isoform 2 (UniProt Q9BY43)
UniProt Q9BY43, sequence (Q9BY43 whole entry, looked up): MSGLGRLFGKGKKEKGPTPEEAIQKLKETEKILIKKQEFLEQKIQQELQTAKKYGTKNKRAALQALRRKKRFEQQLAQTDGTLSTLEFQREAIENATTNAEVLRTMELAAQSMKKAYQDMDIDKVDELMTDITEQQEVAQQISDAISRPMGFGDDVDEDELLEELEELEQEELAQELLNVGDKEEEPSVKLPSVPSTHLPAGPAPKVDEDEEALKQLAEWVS
inactive: [1] -0.026 | [2] -0.021 | [3] 0.039 | [4] 0 | [5] -0.011 | [6] -0.145 | [7] 0.017 | [8] -0.029 | [9] -0.02 | [10] -0.009 | [11] 0.011 | [12] 0.1 | [13] -0.027 | [14] -0.051 | [15] 0.019

CSK (UniProt P41240)
UniProt P41240, sequence (P41240 whole entry, looked up): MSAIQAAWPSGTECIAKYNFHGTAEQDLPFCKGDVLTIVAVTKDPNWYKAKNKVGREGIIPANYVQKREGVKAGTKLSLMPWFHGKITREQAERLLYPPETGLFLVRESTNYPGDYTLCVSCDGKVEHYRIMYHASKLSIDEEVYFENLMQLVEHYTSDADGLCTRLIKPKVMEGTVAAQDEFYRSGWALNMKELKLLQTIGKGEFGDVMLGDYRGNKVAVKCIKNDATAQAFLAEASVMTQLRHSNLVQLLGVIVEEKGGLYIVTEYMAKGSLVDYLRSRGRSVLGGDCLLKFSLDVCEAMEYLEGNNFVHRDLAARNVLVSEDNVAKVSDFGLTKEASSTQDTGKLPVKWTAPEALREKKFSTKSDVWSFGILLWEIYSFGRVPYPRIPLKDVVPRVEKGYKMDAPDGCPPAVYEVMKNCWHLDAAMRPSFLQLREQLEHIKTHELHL
inactive: [1] 0.144 | [2] 0.125 | [4] 0.002 | [5] 0.102 | [6] -0.08 | [7] -0.041 | [9] 0.071 | [10] -0.043 | [11] -0.008 | [12] -0.262 | [13] -0.006 | [14] -0.021 | [15] 0.195
active: [3] 0.578 | [8] 0.646

CRABP2 (UniProt P29373)
UniProt P29373, sequence (P29373 whole entry, looked up): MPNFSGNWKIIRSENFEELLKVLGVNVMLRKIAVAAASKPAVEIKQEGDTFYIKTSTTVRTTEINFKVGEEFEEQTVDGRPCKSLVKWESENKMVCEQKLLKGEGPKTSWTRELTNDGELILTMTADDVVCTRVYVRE
inactive: [1] -0.063 | [2] -0.125 | [3] 0.076 | [4] -0.066 | [5] 0.006 | [6] -0.004 | [7] 0.061 | [8] -0.049 | [9] -0.036 | [10] -0.02 | [11] 0.169 | [12] 0.18 | [13] -0.05 | [14] 0.007 | [15] -0.209

CYCS (UniProt P99999)
UniProt P99999, sequence (P99999 whole entry, looked up): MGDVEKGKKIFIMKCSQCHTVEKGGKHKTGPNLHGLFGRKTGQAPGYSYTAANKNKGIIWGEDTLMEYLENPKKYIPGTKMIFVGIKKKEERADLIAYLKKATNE
inactive: [1] 0.014 | [2] -0.038 | [3] 0.001 | [4] 0.008 | [5] -0.037 | [6] 0.035 | [7] 0.015 | [8] -0.003 | [9] -0.015 | [10] 0.022 | [11] 0.017 | [12] 0.114 | [13] -0.004 | [14] 0.033 | [15] 0.011

CLIC2 (UniProt O15247)
UniProt O15247, sequence (O15247 whole entry, looked up): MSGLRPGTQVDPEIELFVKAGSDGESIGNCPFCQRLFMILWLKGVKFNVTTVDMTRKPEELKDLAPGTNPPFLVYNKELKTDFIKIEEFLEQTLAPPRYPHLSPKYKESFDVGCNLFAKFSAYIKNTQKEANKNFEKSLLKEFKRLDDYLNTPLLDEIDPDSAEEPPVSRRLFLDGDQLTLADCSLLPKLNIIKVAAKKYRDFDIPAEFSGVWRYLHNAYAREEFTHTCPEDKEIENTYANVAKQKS
inactive: [1] 0.029 | [2] -0.032 | [3] -0.017 | [4] 0.004 | [5] -0.022 | [6] -0.019 | [7] -0.024 | [8] 0.023 | [9] 0.004 | [10] -0.005 | [11] 0.022 | [13] -0.018 | [14] 0.029 | [15] 0.005
active: [12] -0.369

DPM1 (UniProt O60762)
UniProt O60762, sequence (O60762 whole entry, looked up): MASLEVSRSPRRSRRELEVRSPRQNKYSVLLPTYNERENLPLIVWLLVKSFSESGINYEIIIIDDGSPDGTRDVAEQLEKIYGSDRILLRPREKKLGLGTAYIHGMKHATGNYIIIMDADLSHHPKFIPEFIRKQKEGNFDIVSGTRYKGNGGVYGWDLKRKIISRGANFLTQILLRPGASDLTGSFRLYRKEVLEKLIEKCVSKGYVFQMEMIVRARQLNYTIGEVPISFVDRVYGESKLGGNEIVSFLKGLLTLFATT
inactive: [1] 0.013 | [2] 0.019 | [3] 0.028 | [4] -0.014 | [5] 0.044 | [6] 0.057 | [7] 0.03 | [8] 0.038 | [9] 0.019 | [10] -0.057 | [11] 0.05 | [12] -0.01 | [13] -0.016 | [14] -0.011 | [15] 0.02

CLASP2 isoform 3 (UniProt O75122)
inactive: [1] 0.013 | [2] -0.004 | [3] -0.024 | [4] 0.02 | [5] 0.021 | [6] -0.042 | [7] -0.063 | [8] -0.07 | [9] -0.007 | [10] 0.032 | [11] 0.035 | [13] -0.033 | [14] -0.02 | [15] 0.005
active: [12] -0.329

DDX39A (UniProt O00148)
UniProt O00148, sequence (O00148 whole entry, looked up): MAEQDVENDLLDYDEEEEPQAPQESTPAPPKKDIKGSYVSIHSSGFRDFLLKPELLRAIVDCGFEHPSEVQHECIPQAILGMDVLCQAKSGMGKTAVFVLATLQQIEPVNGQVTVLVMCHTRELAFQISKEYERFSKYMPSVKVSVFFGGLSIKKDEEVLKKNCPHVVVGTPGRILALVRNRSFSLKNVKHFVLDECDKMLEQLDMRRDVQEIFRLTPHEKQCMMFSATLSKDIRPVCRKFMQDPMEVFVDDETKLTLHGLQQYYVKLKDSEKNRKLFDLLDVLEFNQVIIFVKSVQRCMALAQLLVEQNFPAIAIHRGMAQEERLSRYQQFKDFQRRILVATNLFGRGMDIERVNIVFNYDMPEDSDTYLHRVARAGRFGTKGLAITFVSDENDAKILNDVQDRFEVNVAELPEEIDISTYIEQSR
inactive: [1] -0.002 | [2] 0.02 | [3] 0.001 | [4] 0.007 | [5] 0.06 | [6] -0.018 | [7] -0.053 | [8] 0.075 | [9] 0.036 | [10] -0.013 | [11] 0.017 | [13] 0.017 | [14] 0.036 | [15] -0.033
active: [12] -0.383

COQ9 (UniProt O75208)
UniProt O75208, sequence (O75208 whole entry, looked up): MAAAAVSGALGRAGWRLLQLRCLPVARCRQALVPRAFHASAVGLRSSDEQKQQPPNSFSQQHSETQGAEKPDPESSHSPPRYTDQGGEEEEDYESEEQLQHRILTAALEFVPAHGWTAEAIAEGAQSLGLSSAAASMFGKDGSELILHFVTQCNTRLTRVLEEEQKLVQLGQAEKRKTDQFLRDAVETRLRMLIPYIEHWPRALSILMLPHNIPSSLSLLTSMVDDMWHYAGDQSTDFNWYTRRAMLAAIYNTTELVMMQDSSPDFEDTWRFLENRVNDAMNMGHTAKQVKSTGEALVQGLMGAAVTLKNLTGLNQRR
inactive: [1] 0.021 | [2] 0.03 | [3] -0.021 | [4] 0 | [5] -0.007 | [6] 0.036 | [7] -0.016 | [8] 0 | [9] 0.002 | [10] -0.018 | [11] 0.005 | [12] 0.084 | [13] 0.002 | [14] 0.031 | [15] -0.012

CHURC1 isoform 2 (UniProt Q8WUH1)
UniProt Q8WUH1, sequence (Q8WUH1 whole entry, looked up): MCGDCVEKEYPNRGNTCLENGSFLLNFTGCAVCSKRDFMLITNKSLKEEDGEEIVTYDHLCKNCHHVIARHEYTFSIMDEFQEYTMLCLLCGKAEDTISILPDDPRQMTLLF
active: [12] 0.285
inactive: [1] 0.055 | [2] -0.029 | [3] 0.016 | [4] -0.09 | [5] -0.001 | [6] -0.074 | [7] 0.027 | [8] 0.018 | [9] -0.041 | [10] -0.083 | [11] -0.048 | [13] -0.039 | [14] -0.043 | [15] -0.128

CIB1 (UniProt Q99828)
UniProt Q99828, sequence (Q99828 whole entry, looked up): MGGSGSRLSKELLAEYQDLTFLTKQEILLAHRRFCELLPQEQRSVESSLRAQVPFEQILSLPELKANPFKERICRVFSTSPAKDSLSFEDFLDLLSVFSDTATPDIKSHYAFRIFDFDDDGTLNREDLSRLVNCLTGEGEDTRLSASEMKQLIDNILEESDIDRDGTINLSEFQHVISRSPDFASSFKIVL
inactive: [1] -0.014 | [2] -0.016 | [3] 0.022 | [4] 0.045 | [5] 0.008 | [6] 0.004 | [7] 0.002 | [8] -0.011 | [9] 0.041 | [10] 0 | [11] -0.027 | [12] 0.049 | [13] -0.006 | [14] -0.037 | [15] -0.091

CIAO2A (UniProt Q9H5X1)
UniProt Q9H5X1, sequence (Q9H5X1 whole entry, looked up): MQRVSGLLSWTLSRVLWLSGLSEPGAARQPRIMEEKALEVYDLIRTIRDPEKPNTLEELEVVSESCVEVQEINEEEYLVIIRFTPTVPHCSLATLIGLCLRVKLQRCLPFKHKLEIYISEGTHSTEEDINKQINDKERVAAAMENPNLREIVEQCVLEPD
active: [12] 0.368
inactive: [1] -0.018 | [2] 0.033 | [3] -0.037 | [4] -0.074 | [5] 0.011 | [6] 0.011 | [7] -0.067 | [8] -0.004 | [9] -0.027 | [10] -0.038 | [11] 0.021 | [13] -0.016 | [14] -0.037 | [15] 0.009

DLGAP5 (UniProt Q15398)
inactive: [1] -0.013 | [2] 0.029 | [3] -0.036 | [4] 0 | [5] 0.001 | [6] -0.033 | [7] 0.001 | [8] 0.011 | [9] 0.006 | [10] 0.007 | [11] -0.008 | [13] -0.002 | [14] -0.006 | [15] -0.004
active: [12] -0.252

CYP51A1 (UniProt Q16850)
UniProt Q16850, sequence (Q16850 whole entry, looked up): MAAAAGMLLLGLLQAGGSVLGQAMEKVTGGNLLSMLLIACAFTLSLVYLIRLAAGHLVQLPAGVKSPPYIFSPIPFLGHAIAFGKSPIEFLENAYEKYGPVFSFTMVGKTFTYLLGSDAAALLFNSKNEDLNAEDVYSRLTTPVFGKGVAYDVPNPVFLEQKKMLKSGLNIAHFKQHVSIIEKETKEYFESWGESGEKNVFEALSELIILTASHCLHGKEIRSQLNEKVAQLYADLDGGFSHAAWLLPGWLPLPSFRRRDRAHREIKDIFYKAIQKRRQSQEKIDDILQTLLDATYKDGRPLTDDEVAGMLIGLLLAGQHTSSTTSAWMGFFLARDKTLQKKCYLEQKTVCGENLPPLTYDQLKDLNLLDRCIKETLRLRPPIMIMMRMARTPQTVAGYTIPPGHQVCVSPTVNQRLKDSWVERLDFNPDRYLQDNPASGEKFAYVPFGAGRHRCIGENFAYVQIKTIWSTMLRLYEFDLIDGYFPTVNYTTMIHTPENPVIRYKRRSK
active: [7] 0.664 | [14] 0.864
inactive: [1] 0.124 | [2] -0.026 | [3] 0.048 | [4] 0.034 | [5] 0.083 | [6] -0.021 | [8] -0.016 | [9] -0.009 | [10] -0.081 | [11] -0.065 | [12] 0.017 | [13] -0.084 | [15] 0.024

CLUH, A0A494C0R8
inactive: [1] 0.026 | [2] 0.146 | [3] 0.028 | [4] -0.022 | [5] 0.015 | [6] -0.165 | [7] -0.033 | [8] 0.022 | [9] -0.045 | [10] 0.046 | [11] -0.115 | [12] 0.028 | [13] 0.069 | [14] 0.033 | [15] 0.033

COX7B (UniProt P24311)
UniProt P24311, sequence (P24311 whole entry, looked up): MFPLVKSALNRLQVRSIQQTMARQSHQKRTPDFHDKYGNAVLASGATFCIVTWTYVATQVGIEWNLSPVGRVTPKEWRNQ
inactive: [1] 0.001 | [2] 0.017 | [3] -0.008 | [4] 0.016 | [5] 0.025 | [6] 0.047 | [7] 0.023 | [8] -0.03 | [9] -0.047 | [10] 0 | [11] -0.043 | [12] 0.081 | [13] 0 | [14] 0 | [15] 0.104

CWC22 (UniProt Q9HCG8)
UniProt Q9HCG8, sequence (Q9HCG8 whole entry, looked up): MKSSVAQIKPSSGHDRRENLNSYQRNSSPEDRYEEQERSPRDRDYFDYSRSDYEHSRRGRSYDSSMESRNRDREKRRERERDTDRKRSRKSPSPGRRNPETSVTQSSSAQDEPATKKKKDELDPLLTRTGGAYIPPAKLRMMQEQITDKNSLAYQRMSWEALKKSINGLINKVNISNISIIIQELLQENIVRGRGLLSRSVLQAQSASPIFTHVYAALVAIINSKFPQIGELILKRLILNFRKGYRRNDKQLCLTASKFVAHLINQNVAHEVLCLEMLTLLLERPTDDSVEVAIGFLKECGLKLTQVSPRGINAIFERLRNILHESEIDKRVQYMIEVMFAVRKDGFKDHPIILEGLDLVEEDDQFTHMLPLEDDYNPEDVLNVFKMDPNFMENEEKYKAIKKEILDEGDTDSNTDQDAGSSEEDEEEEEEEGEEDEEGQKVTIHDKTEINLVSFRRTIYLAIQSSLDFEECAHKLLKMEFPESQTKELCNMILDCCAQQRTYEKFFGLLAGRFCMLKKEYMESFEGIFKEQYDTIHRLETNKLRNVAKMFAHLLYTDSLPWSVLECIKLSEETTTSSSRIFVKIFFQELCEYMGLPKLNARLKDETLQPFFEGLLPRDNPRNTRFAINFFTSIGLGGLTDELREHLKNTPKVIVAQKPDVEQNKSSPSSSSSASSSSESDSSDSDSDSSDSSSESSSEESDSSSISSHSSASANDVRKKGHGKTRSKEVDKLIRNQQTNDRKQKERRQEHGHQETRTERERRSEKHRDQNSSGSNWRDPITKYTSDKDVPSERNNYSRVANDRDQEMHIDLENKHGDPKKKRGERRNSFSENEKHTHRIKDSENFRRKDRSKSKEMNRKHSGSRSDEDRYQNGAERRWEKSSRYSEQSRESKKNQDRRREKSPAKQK
inactive: [1] 0.043 | [2] 0.017 | [3] -0.015 | [4] 0.002 | [5] 0.02 | [6] 0.015 | [7] 0 | [8] 0.011 | [9] 0.023 | [10] -0.011 | [11] -0.012 | [12] -0.156 | [13] 0.032 | [14] -0.016 | [15] 0.015

CSNK2A2 (UniProt P19784)
UniProt P19784, sequence (P19784 whole entry, looked up): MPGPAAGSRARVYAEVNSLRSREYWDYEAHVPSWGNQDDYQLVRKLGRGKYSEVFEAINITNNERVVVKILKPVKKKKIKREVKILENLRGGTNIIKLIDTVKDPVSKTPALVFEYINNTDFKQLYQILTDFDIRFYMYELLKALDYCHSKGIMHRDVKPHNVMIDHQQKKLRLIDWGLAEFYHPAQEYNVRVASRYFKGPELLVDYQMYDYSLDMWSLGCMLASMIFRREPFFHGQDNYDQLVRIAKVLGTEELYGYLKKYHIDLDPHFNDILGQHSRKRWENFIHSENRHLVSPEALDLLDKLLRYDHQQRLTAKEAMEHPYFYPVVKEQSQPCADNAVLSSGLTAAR
active: [13] 0.879
inactive: [1] -0.031 | [2] 0.195 | [3] -0.039 | [4] 0.254 | [5] -0.004 | [6] 0.001 | [7] -0.014 | [8] 0.094 | [9] 0.018 | [10] -0.003 | [11] 0.383 | [12] -0.105 | [14] -0.008 | [15] 0.466
